Bioassay records: PubChem, National Center for Advancing Translational Sciences (NCATS)
ALOX15 inhib: inhibitors of human 15-lipoxygenase (ALOX15); AID 887; purified 15hLO-1, xylenol orange hydroperoxide absorbance; Potency, µM (doses to about 57.1 µM), for the others: at the highest dose activity change, negative = inhibition, actives largely listed as inhibitors; hit rate 1.4% among 74,000; P16050; note: potency is the fitted concentration of half-maximal effect; % is set by controls: 0 for no effect and ±100 for the full control effect; nearly all actives have a fitted effect of over 55% in size
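Readout: Fe(III)-xylenol orange absorbance, 573-to-405 nm ratio as reaction progress. Enzyme 40 nM purified human 15hLO-1, substrate 50 uM arachidonic acid, 6 min RT after 15 min compound preincubation; Hepes pH 7.5 buffer with Triton X-100.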
BRCT PPI green: BRCA1 BRCT-phosphoprotein interaction inhibition; P38398; BRCA1 BRCT-phosphopeptide binding, green fluorescence polarization; Potency, µM (highest dose often 76.9 µM), without a hit: top-dose activity change, negative = inhibition, most hits filed as inhibitors; hit rate 0.05% among 75,000; AID 875;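 note: potency is the fitted concentration of half-maximal effect; plate controls were peptide without protein for full effect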
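Fluorescence polarization: His-tagged BRCT (~35 kDa BRCA1 C-terminus, 250 nM) bound to 100 nM fluorescein-labeled phosphorylated 10-aa BACH1 peptide, pH 7.3 phosphate buffer with DTT and Tween 20. Compounds incubated 12 min at room temperature; inhibition read as lowered polarization.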
DNA Pol III inh: inhibitors of bacterial DNA polymerase III holoenzyme | reconstituted DNA polymerase III holoenzyme replication, biochemical | Potency, µM (titrated, usually from 57.1 µM), without a hit: at the top dose activity change, negative = inhibition | hit rate 0.25% among 71,000 | AID 603; note: potency is the fitted concentration of half-maximal effect; % is set by controls: 0 for no effect and ±100 for the full control effect
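Reconstituted *E. coli* holoenzyme (0.35 nM Pol III, 1 nM beta, 154 nM SSB, 2 nM primase) was preincubated with compound for 15 min at RT. Synthesis on 1.4 nM ssM13Gori ran 35 min, then was stopped with PicoGreen/EDTA and read as dsDNA fluorescence.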
Tau fil binding: tau filament binding | P10636 | Potency, µM (top dose mostly 57.1 µM), for the others: at the top dose activity change, negative = inhibition | hit rate 2% among 71,000 | recombinant tau filaments, thioflavin S fluorescence, 15 h; filaments grown with octadecylsulfate alongside compound;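 note: potency is the fitted concentration of half-maximal effect; % is set by controls: 0 for no effect and ±100 for the full control effect; actives lower thioflavin S fluorescence by blocking filaments or displacing dye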
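Quantitative HTS: thioflavine S signal from ODS-induced tau filaments, excited at 450 nm, emission 510 nm. Conditions: 1 uM tau, 30 uM ODS, 15 h at 37 C, pH 7.4.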
TsaE inh: inhibitors of E. coli YjeE (TsaE); P0AF67; purified YjeE enzyme, qHTS inhibition assay; Potency, µM; hit rate 0.05% among 71,000; AID 605
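Purified YjeE (10 uM) with BODIPY Texas Red-labeled ADP probe (2 uM); compounds pin-transferred, 15 min at room temperature. Binding inhibition read as decreased fluorescence polarization; ADP titration as control.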
BRCT inh red: BRCT-phosphoprotein interaction inhibition (red fluorophore); P38398; BRCT-phosphopeptide binding, red fluorescence polarization; Potency, µM (highest dose often 76.9 µM), without a hit: at the top dose activity change, negative = inhibition, usual class: inhibitors; hit rate 0.03% among 75,000; AID 892; note: % is set by controls: 0 for no effect and ±100 for the full control effect
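Fluorescence polarization: 100 nM His-tagged BRCA1 BRCT with 100 nM TAMRA-labelled phospho-BACH1 decapeptide, phosphate buffer pH 7.3 with 150 mM NaCl, DTT, 0.01% Tween 20; 12 min RT. Binding inhibition seen as FP decrease.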
* = called active by the depositor; i = inactive; ? = inconclusive; . = no result given; [ ] = another dose, or the depositor's remark. Compounds with a hit are over-represented: about 3.3% of the library has one in this group of screens. Calls come from the whole dose curve; as a rule, active = well fitted curve in the direction sought with a large enough effect; inconclusive = small, poorly fitted or top-dose-only effect, or another doubt; inactive = no such curve, though single readings can be large; an effect the other way counts as inactive or inconclusive.

SMILES	ALOX15 inhib	BRCT PPI green	DNA Pol III inh	Tau fil binding	TsaE inh	BRCT inh red
CCC(CC)COC(=O)C(C#N)c1nc2ccccc2nc1N1CCN(CC)CC1 (stereo unspecified)	?	1.9%	-2.5%	1.26µM*	i	-0.6%
O=C(Nc1ccc(N2CCN(c3ccc(O)cc3)CC2)cc1)Oc1ccccc1	-15.6%	-1.8%	-1.8%	2µM*	i	-0.8%
CCCC/C=C/C(NC(=O)OCc1ccccc1Cl)c1ccccc1 (stereo unspecified)	.	-2.1%	-0.5%	-4.2%	i	-1.2%
Nc1nc2sc3c(c2c(=O)s1)CCCC3	0.794µM*	-4.7%	-2.6%	18.6%	i	-2.3%
C[C@@H]1C(=O)N(C)C(=O)c2nc[nH]c21	3.8%	-2.0%	-5.5%	-2.1%	i	-2.7%
CCC1=C2CC[C@H]3C(=O)NC(=O)[C@H]3[C@H]2[C@@]2(C)C(=NCC3CC3)OC(=O)N2C1=O	.	-4.8%	.	.	.	-2.2%
O=C(O)c1c(Sc2ccccc2)c2cc(Cl)ccc2n1Cc1ccc(Cl)cc1	25.1µM*	-6.4%	.	.	.	-3.7%
N#C/C(=C\c1ccc[nH]1)Sc1nc2ccccc2s1	15.8µM*	10.3%	-0.6%	-27.2%	i	1.2%
CC(C)OCCCn1c(-c2ccco2)nc2nc3ccccc3nc21	-18.0%	2.6%	-3.2%	15.8µM*	i	0.2%
Cc1nc(NC2CCCCC2)c2nc(-c3ccccc3)n(CCN3CCCCC3)c2n1	?	0.9%	-4.2%	37.0%	i	-0.4%
O=C(c1cc2nc(-c3ccccc3)cc(C(F)(F)F)n2n1)N1CCCC1	2.4%	0.5%	2.0%	-8.7%	i	0.5%
O=C(CN1CCN(Cc2ccccc2)C1=O)NCc1ccc(Cl)cc1	3.3%	0.0%	3.5%	69.7%	i	0.3%
O=c1oc2c(O)c(O)cc3c(=O)oc4c(O)c(O)cc1c4c23	?	-10.4%	0.00501µM*	?	i	-4.8%
Cc1nnc2n(-c3ccc(Cl)cc3)c(=O)c3c4c(sc3n12)CN(C)CC4	-4.1%	-1.2%	.	.	.	-0.4%
O=C(COC(=O)c1c2c(nc3ccccc13)CCCC2)Nc1ccc2c(c1)OCO2	-27.8%	0.5%	0.6%	15.8µM*	i	1.3%
CCC(C)COC(=O)C(C#N)c1nc2ccccc2nc1N1CCCCC1 (stereo unspecified)	-20.3%	0.6%	1.7%	-21.2%	i	0.0%
N#C/C(=C\c1ccc(O)c(O)c1)C(=O)NCCCCc1ccccc1	1.58µM*	0.2%	-11.7%	?	i	-3.5%
Oc1[nH]c2ccccc2c1C=Nc1ccc2c(c1)OCO2	-27.2%	-4.1%	.	.	.	-0.4%
Oc1[nH]c2ccccc2c1/C=N/c1nccs1	2.3%	4.9%	-8.4%	12.6µM*	i	0.5%
CC(C)Cn1c(N)c(C(=O)COC(=O)c2cc(-c3ccco3)nc3ccccc23)c(=O)n(C)c1=O	?	-5.3%	-29.7%	12.6µM*	i	-6.3%
CCCC(=O)Nc1ncnc2c1ncn2[C@@H]1O[C@@H]2COP(=O)(O)O[C@H]2[C@H]1OC(=O)CCC	-23.9%[25.6 µM]	-1.5%	-3.4%	39.8µM*	i	-2.6%
Cc1nc2ccc(Cl)cc2nc(C)/c1=N\O	-16.9%	-1.8%	-5.0%	12.6µM*	i	0.5%
CN(C)c1ccc(-c2cc(-n3ccnc3)ncn2)cc1	?	-0.3%	-9.7%	-8.6%	i	-0.5%
N#Cc1c(NCCCO)nc(NCc2ccccc2)c2c1CCN(Cc1ccccc1)C2	5.01µM*	-0.4%	-4.0%	177.0%	i	-5.3%
CCOC(=O)c1nnc2cc(-c3ccc(Br)cc3)nn2c1C	1.7%	-3.0%	-5.4%	10µM*	i	-1.3%
O=C(O)[C@@H](c1ccccc1)N1Cc2ccccc2C1=O	7.94µM*	-2.2%	-3.5%	-3.8%	i	-4.5%
CC(=O)NCCc1ccc(O)c(O)c1	-17.1%	-4.3%	-7.5%	-3.9%	i	-0.7%
COC(=O)C1=C(C)N(Cc2ccccc2)[C@]23O[C@](C(=O)OC)(C(=O)N2C1c1ccccc1)C1C(=O)N(C)C(=O)C13 (stereo partly specified)	-4.0%[11.4 µM]	2.0%[15.4 µM]	.	.	.	1.0%[15.4 µM]
CCOC(=O)c1c(C)oc2ccc(NS(=O)(=O)c3ccc4c5c(cccc35)C(=O)N4)cc12	?	1.6%	-1.4%	7.94µM*	i	-1.6%
